Among the data in PubChem BioAssay (NCATS) are Potency values, retold here.

Results filed as inconclusive are left out. A call without a number means that no potency is given here. Active and inactive are the calls of the source. Calls follow the shape of the dose curve; as a rule, active = well fitted cell-killing curve with a large enough effect; inconclusive = small, poorly fitted or top-dose-only effect, or effect the other way; inactive = flat fitted curve, though single readings scatter. Non-standard residues stand in square brackets, D forms with d. Residues, ends and D or L forms follow the SMILES beside them. *: point of attachment. Sta = CC(C)C[C@H](N)[C@@H](O)CC(=O)O; Isovaleryl = CC(C)CC(=O)*
Potency is read from the fitted curve at half-maximal effect.

The test deals with CAOV3. As to the kind of experiment: Primary qHTS to identify gynecologic anti-cancer compounds using libraries of approved drugs and bioactive compounds (AID 1345084). Also: nearly all actives have a fitted effect of over 55% in size. The settings on record: Gynecologic cancer cell panel viability, ATPlite luminescence, 48 h; series mostly up to 57.5 µM. From the text: National Center for Advancing Translational Sciences [NCATS] Assay Overview: Chemotherapeutic drug responses vary from cancer to cancer and from patient to patient. These variations could be caused by a number of factors including patient genomic background, tumor mutations, tumor heterogeneity, and aspects of drug treatment. Chemotherapeutic drug resistance is also a common issue and can lead to ineffective treatment and patient death. Here we have profiled the cell killing effects of thousands of compounds to characterize the responses in three gynecological cancers, identify cancer-selective compounds, and understand the diversity of responses to these compounds from pan-cancer suppressors to single cell line selective compounds. In this assay, we screened a 7,914 compound drug library that included approved drug and bioactive compounds in six ovarian, three cervical, and […] placental cancer cell lines using the ATPlite assay for cell viability. […] The cervical cancer cell lines included HeLa, Ca Ski, and C-33 A. The placental cancer cell lines included JEG-3. HEK 293T cells were used as the control cell line to determine the selectivity index. ATPlite is a luminescence based assay reliant on the conversion of a luciferase substrate to light in the presence of ATP. As a cytotoxic compound will suppress growth and decrease the number of cells, the concentration of ATP will decrease, and less light signal will be detected in the well.
Assay Protocol Summary: 1,000 cells in 4 uL of media were dispensed into white, solid bottom 1536-well plates using a Multidrop Combi (Thermo Scientific). The Assay plates were incubated for 16 hours at 37 C with 5% CO2 in assay plates, followed by the addition of 23 nL of DMSO or drug dissolved in DMSO. Each compound was assayed in five concentrations (0.092, 0.46, 2.3, 11.5, and 57.5 uM), using the automated Wako 1536 Pin Tool workstation and incubated at 37 C with 5% CO2 48 hours. 4 uL of ATPlite, the ATP monitoring reagent, was then added to the each well of the assay plates using the Multidrop Combi reagent dispenser followed by incubation for 15 minutes at room temperature. The resulting luminescence was measured using the ViewLux plate reader.
Background: Quantitative high-throughput screening tests each substance at several concentrations.
As to `COc1ccc2cc([C@H](C)C(=O)O)ccc2c1`, the Potency result is “inactive”.

In the case of `c1ccc2[nH]c(-c3cscn3)nc2c1`, the Potency entry was “inactive”. The entry for `COc1cc(OC)c(C(=O)CCCN2CCCC2)c(OC)c1` is “inactive”; for `Oc1ccc(OCc2ccccc2)cc1` it is “inactive”; for `O=C(OC1C[C@H]2CC[C@@H](C1)[N+]21CCCC1)C(O)(c1ccccc1)c1ccccc1` (stereo not given in full) it is “inactive”. The entry for `Cc1ccc(C(=O)c2cc(O)c(O)c([N+](=O)[O-])c2)cc1` is “inactive”.

For the molecule `COc1ccccc1N1CCN(CCN(C(=O)C2CCCCC2)c2ccccn2)CC1`, the Potency result was “inactive”.

`N[C@@H](Cc1cc(I)c(Oc2cc(I)c(O)c(I)c2)c(I)c1)C(=O)O`: the Potency result is “inactive”.

In the case of `Cc1ccc(C)c(OCCCC(C)(C)C(=O)O)c1`, the Potency entry is “inactive”. For the molecule `CC(C)c1ccc2oc3nc(N)c(C(=O)O)cc3c(=O)c2c1`, the Potency is 6.31 µM (active). The entry for `CC(=O)NC[C@H]1CN(c2ccc(N3CCOCC3)c(F)c2)C(=O)O1` is “inactive”. For `N=C(N=C(N)N)N1CCOCC1` the value was “inactive”. The entry for `S=c1nc[nH]c2nc[nH]c12` is “inactive”; for `COC(=O)C1=C(C)NC(C)=C(C(=O)OC(C)C)C1c1cccc2nonc12` (stereo not given) it is “inactive”. Consider `Nc1ccc(S(N)(=O)=O)cc1`, for which the Potency entry is “inactive”. For `CN(C)c1ccc(O)c2c1C[C@H]1C[C@H]3[C@H](N(C)C)C(=O)C(C(N)=O)=C(O)[C@@]3(O)C(=O)C1=C2O` the value was “inactive”; for `COc1cc(C(C)=O)ccc1OCCCN1CCC(c2noc3cc(F)ccc23)CC1`, “inactive”. For `NS(=O)(=O)c1cc(C(=O)O)c(NCc2ccco2)cc1Cl` the value was “inactive”; for `Nc1ncn([C@H]2C[C@H](O)[C@@H](CO)O2)c(=O)n1`, “inactive”; for `Cn1c(NCCN(CCO)CCCc2ccc([N+](=O)[O-])cc2)cc(=O)n(C)c1=O`, “inactive”. The entry for `Cc1ccc(S(=O)(=O)NC(=O)NN2CC3CCCC3C2)cc1` (stereo not given) is “inactive”; for `CN(C)CCCC1(c2ccc(F)cc2)OCc2cc(C#N)ccc21` (stereo not given) it is “inactive”; for `Cc1cc(=O)oc2cc(O)ccc12` it is “inactive”. Regarding `O=C(O)c1cc(=O)c2c(OCC(O)COc3cccc4oc(C(=O)O)cc(=O)c34)cccc2o1`, the Potency result is “inactive”. `CC(=O)Nc1ccc(O)cc1`: the Potency entry was “inactive”. The entry for `CC(C)CC(=O)N[C@H](C(=O)N[C@H](C(=O)N[C@@H](CC(C)C)[C@@H](O)CC(=O)N[C@@H](C)C(=O)N[C@@H](CC(C)C)[C@@H](O)CC(=O)O)C(C)C)C(C)C` (Isovaleryl-VV[Sta]A[Sta]-OH) is “inactive”. Turning to `Cc1cc2c(s1)Nc1ccccc1N=C2N1CCN(C)CC1`, the Potency entry was “inactive”. For `Cc1cc(C2CCCCC2)n(O)c(=O)c1` the value was 15.8 µM (active); for `OC(CN1CCN(c2cccc(Cl)c2)CC1)C(c1ccccc1)c1ccccc1` (stereo not given), “inactive”; for `c1cnc2cc3c(cc2n1)C1CNCC3C1`, “inactive”. For `CCCc1cc(=O)[nH]c(=S)[nH]1` the value was “inactive”; for `CC[C@]1(O)C[C@H]2CN(CCc3c([nH]c4ccccc34)[C@@](C(=O)OC)(c3cc4c(cc3OC)N(C=O)[C@H]3[C@@](O)(C(=O)OC)[C@H](OC(C)=O)[C@]5(CC)C=CCN6CC[C@]43[C@@H]65)C2)C1`, “inactive”. The entry for `COCCCN1CCC(NC(=O)c2cc(Cl)c(N)c3c2OCC3)CC1` is “inactive”; for `COc1c(O)cc2c(c1O)[C@@H]1O[C@H](CO)[C@@H](O)[C@H](O)[C@H]1OC2=O` it is “inactive”. In the case of `CC(C)c1nc(CN(C)C(=O)N[C@H](C(=O)N[C@@H](Cc2ccccc2)C[C@H](O)[C@H](Cc2ccccc2)NC(=O)OCc2cncs2)C(C)C)cs1`, the Potency result is “inactive”.

Take `CN(c1nccc(=O)[nH]1)C1CCN(c2nc3ccccc3n2Cc2ccc(F)cc2)CC1`: the Potency result is “inactive”. The entry for `CN(C)C(=O)[C@H](O)[C@H](Cc1ccccc1)NC(=O)c1cc2cc(Cl)ccc2[nH]1` is “inactive”; for `CNC[C@H](O)c1ccc(O)c(O)c1` it is “inactive”; for `Cc1nc(Nc2ncc(C(=O)Nc3c(C)cccc3Cl)s2)cc(N2CCN(CCO)CC2)n1` it is 8.91 µM (active). The entry for `CC(S)C(=O)NCC(=O)O` (stereo not given) is “inactive”.
